Source: PubChem BioAssay
Measured potencies and affinities stand elsewhere. Calls of active or inactive are those of the source. Unless noted, the rule behind the calls is not given here.

Biological target: Calcium-dependent protein kinase 1 (Plasmodium falciparum (isolate 3D7)) (UniProt P62344)
Experiment: PfCDPK1 kinase inhibitors, biochemical, TCAMS library (AID 1159585; cut-off not given, nearly all actives have IC50 up to about 0.98 µM;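 note: inhibitors leave more ATP so luminescence rises with inhibition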)
Settings: recombinant PfCDPK1, Kinase-Glo ATP depletion luminescence

Chain of Calcium-dependent protein kinase 1 (Plasmodium falciparum (isolate 3D7)) (P62344 whole entry, looked up): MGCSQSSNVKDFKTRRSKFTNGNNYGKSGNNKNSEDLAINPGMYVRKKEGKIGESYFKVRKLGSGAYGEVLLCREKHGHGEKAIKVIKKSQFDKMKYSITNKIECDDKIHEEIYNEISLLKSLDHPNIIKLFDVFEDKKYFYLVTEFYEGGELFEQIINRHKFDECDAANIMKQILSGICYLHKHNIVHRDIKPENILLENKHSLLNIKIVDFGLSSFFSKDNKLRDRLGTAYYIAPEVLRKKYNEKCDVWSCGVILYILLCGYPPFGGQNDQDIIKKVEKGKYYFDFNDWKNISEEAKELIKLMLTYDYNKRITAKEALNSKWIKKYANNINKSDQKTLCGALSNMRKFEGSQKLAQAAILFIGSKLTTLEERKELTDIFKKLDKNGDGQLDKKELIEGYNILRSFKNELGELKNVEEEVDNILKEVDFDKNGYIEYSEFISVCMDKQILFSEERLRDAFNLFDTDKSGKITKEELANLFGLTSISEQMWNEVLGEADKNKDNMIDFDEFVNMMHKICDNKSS

outcome, inactive:
Cc1cc(NN=Cc2cccc(Cl)c2)c2ccccc2n1, COc1cc2c(c(Cl)c1OC)CCN(Cc1ccccc1)CC2c1ccc(NC(=O)C(F)(F)F)cc1 (stereo unspecified), COc1ccc2nccc([C@@H](O)CN3CCC(NC(=O)C(c4ccsc4)N4CCN(c5ccccc5OC)CC4)CC3)c2c1 (stereo partly specified), CN(C)CCCOc1cc(NC(=O)Nc2ccc(-c3ccncc3)c3ccccc23)ccc1I, O=C(/C=C/c1ccc(Cl)c(Cl)c1)NC1CCN(Cc2cccc(O)c2)CC1, COc1ccc2ncc(Cl)c(CCN3CC[C@@H](CNCc4cc5c(cn4)OCS5)C3)c2n1, NC1=NC(c2ccccc2)(c2ccccn2)C(=O)N1CCCc1ccccc1 (stereo unspecified), COc1ccc(-c2cccc(CNCc3ccc(F)cc3)c2)cc1S(=O)(=O)NCCN1CCCC1, CC(=O)Nc1cc(C(=O)Nc2cccc(-c3cccc(-c4nc5c(C)cccc5[nH]4)c3)c2)ccc1C, Nc1cc(-c2ccc(-c3cccs3)s2)nc2ccccc12, COc1cc2c(cc1S(=O)(=O)c1ccc(NC(=O)Nc3ccc(F)cc3)cc1)CCN(C)CC2

Biological target: Plasmodium falciparum protein kinase 6 (PK6, PF3D7_1337100) (UniProt Q8IDW1)
Experiment: PfPK6 kinase inhibitors, biochemical, TCAMS library (AID 1159586)
Settings: recombinant PfPK6, Kinase-Glo ATP depletion luminescence

Chain of Plasmodium falciparum protein kinase 6 (PK6, PF3D7_1337100) (Q8IDW1 1-305): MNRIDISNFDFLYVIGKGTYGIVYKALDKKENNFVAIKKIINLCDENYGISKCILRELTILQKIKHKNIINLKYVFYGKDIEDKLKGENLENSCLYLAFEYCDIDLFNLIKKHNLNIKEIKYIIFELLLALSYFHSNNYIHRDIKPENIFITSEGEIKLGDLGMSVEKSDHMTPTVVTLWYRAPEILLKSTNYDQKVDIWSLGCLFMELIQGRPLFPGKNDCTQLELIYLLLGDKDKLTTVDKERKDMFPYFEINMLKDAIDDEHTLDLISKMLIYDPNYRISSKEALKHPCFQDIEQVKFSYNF

outcome, inactive:
OCCCCCCNc1ccnc2[nH]c3ccc(I)cc3c12, COc1cccc2cc(C(=O)N[C@@H](CC(C)C)C(=O)N[C@H](/C=N/N3C(=O)CN(Cc4ccccc4)C3=O)CCc3ccccc3)oc12, O=C(Cn1c2ccccc2c(=O)c2ccc(Cl)cc21)Nc1ccc(C(F)(F)F)cc1, CCc1cc([C@H]2O[C@@H](n3cnc4c(NCC(c5ccccc5)c5ccccc5)nc(NCCNc5ccccn5)nc43)[C@H](O)[C@@H]2O)on1, O=S(=O)(NCCN1CCCC1)c1ccc(-c2cccc(CNC3Cc4ccccc4C3)c2)cc1F, O=C(Cn1c(=O)oc2ccccc21)N1CCC(n2c(=O)n(CCCN3CCOCC3)c3ccccc32)CC1, Cc1cccc(NC(=O)c2cnc(N3CCN(c4ccncc4)CC3)c(Cl)c2)c1, COc1ccc2nc(C)cc(NN=Cc3ccccc3)c2c1, CN(C)S(=O)(=O)c1ccc(Nc2nc(NCCC3C=NC=N3)nc3cc[nH]c(=O)c23)cc1 (stereo unspecified), O=C(/C=C/c1ccc(C(F)(F)F)cc1)NCCCCCN1CCN(C(=O)Nc2ccc(Cl)cc2)CC1, Cc1cc(N[C@@H](Cc2ccccc2)C(=O)NCc2cccc(F)c2)nc(NCCOc2ccccc2)n1, Cc1cc(C)c(O)c(-c2cc(C(=O)Nc3ccc(S(=O)(=O)N4CC(C)OC(C)C4)cc3)[nH]n2)c1 (stereo unspecified), Oc1ccc(Nc2nc(NCC3CCCO3)c3ccccc3n2)cc1 (stereo unspecified), CCOC(=O)c1cn(CC)c2cc(O[C@H]3CCN(C(=O)OC(C)(C)C)C3)ccc2c1=O, OC(COc1ccccc1-c1nc2ccccc2o1)CN1CCCN(CCc2ccccc2)CC1 (stereo unspecified), CCC(C)NS(=O)(=O)c1ccc2nc(Nc3ccc(C)cc3)n([C@H](C)C(C)(C)C)c2c1 (stereo partly specified), CC(C)CNC(=O)c1cncc(-c2cccc(CNC3Cc4ccccc4C3)c2)c1, COc1ccc2nccc([C@@H](O)CN3CCC(NC(=O)c4ccc(Oc5ccccc5)cc4)CC3)c2c1, CC(C)c1ccc(CN2CCC(CNC(=O)c3cc(-c4cccc(F)c4)cs3)C2)cc1 (stereo unspecified), COc1ccc2[nH]c(C(=O)Nc3ccc4nc(-c5ccccc5)[nH]c4c3)cc2c1, Cc1cc(NC(c2ccc(Cl)cc2)c2ccc3cccnc3c2O)no1 (stereo unspecified), Clc1ccc(CNC2CCN(CC3CCCCC3)CC2)cc1, CS(=O)(=O)c1cccc2sc(N3CCN(C(=O)c4ccc([N+](=O)[O-])o4)CC3)nc12, CCOC(=O)c1ccc(NC(=O)N(Cc2ccc(-c3cccc(CN4CCNCC4)c3)cc2)C2CCN(Cc3ccccc3)CC2)cc1, CCCCOc1ccc(N2C(N)=NC(N)=NC2(C)C)cc1, O=C(/C=C/c1ccc(Cl)c(Cl)c1)NCCCCCCN1CCN(C(=O)Nc2ccc(Cl)c(C(F)(F)F)c2)CC1, CCCCNC(=O)C(C)NC(=O)c1ccc(O)c(-c2ccc(Cl)c(Cl)c2)c1 (stereo unspecified), N#Cc1ccc2c(c1)CCN(CCC1CCC(NC(=O)c3cc4cccc([N+](=O)[O-])c4[nH]3)CC1)C2 (stereo unspecified), Cc1cccc(-c2nn(-c3ccccc3)c3[nH]c(=O)c(CNC4CCCC4)cc23)c1, Cc1cc(NN=Cc2cccc(Cl)c2)c2ccccc2n1, COc1cc2c(c(Cl)c1OC)CCN(Cc1ccccc1)CC2c1ccc(NC(=O)C(F)(F)F)cc1 (stereo unspecified), COc1ccc2nccc([C@@H](O)CN3CCC(NC(=O)C(c4ccsc4)N4CCN(c5ccccc5OC)CC4)CC3)c2c1 (stereo partly specified), CN(C)CCCOc1cc(NC(=O)Nc2ccc(-c3ccncc3)c3ccccc23)ccc1I, O=C(/C=C/c1ccc(Cl)c(Cl)c1)NC1CCN(Cc2cccc(O)c2)CC1, COc1ccc2ncc(Cl)c(CCN3CC[C@@H](CNCc4cc5c(cn4)OCS5)C3)c2n1, NC1=NC(c2ccccc2)(c2ccccn2)C(=O)N1CCCc1ccccc1 (stereo unspecified), COc1ccc(-c2cccc(CNCc3ccc(F)cc3)c2)cc1S(=O)(=O)NCCN1CCCC1, CC(=O)Nc1cc(C(=O)Nc2cccc(-c3cccc(-c4nc5c(C)cccc5[nH]4)c3)c2)ccc1C, Nc1cc(-c2ccc(-c3cccs3)s2)nc2ccccc12, COc1cc2c(cc1S(=O)(=O)c1ccc(NC(=O)Nc3ccc(F)cc3)cc1)CCN(C)CC2
